Source: PubChem BioAssay (National Center for Advancing Translational Sciences (NCATS))
Compounds with a hit are over-represented: about 8.6% of the library has one in this group of screens.
Lassa entry – blocks Lassa virus binding or cell entry. Lassa virus pseudotyped entry inhibition, cell-based qHTS. Potency, µM (doses to about 49.2 µM), hits mostly inhibitors. hit rate 4.1% among 18,000
MARV entry inh – Marburg virus entry inhibition; AID 720532; Potency, µM (titrated, usually from 49.2 µM), hits mostly inhibitors; Marburg virus pseudotype entry/binding inhibition, cell-based; hit rate 6.5% among 18,000
A number is an active result; ! = repeats disagree; [ ] = remark or other dose. Calls come from the whole dose curve; tested in HEK293 cells.

Results for C=NCc1cc2c(OC[C@@H](O)CNC(C)(C)C)cccc2[nH]1 ?
Lassa entry: inactive; MARV entry inh: inconclusive

What do the screens show for `CNCCC=C1c2ccccc2CCc2ccccc21`?
Lassa entry: 31.6µM; MARV entry inh: 10µM

What do the screens show for `CC=COC(=O)N[C@@H](c1cccc(C)c1)[C@]1(C(=O)OCC)CCCC1=O`?
Lassa entry: inactive[8.59 µM]; MARV entry inh: inactive[8.59 µM]

What do the screens show for `COc1cc([C@@H]2c3cc4c(cc3C(OC3OC5COC(C)OC5C(O)C3O)C3COC(=O)[C@@H]32)OCO4)cc(OC)c1O` (some centres undefined)?
Lassa entry: 7.9µM; MARV entry inh: 25µM

How did Cc1cc(C)c(OCc2cn(CC(=O)c3ccc(O)cc3)nn2)c(C)c1 do in these assays?
Lassa entry: inactive; MARV entry inh: inactive

What do the screens show for `c1ccc(C(O[C@H]2CCCN(CCc3ccc4c(c3)OCO4)C2)c2ccccc2)cc1`?
Lassa entry: inactive; MARV entry inh: inconclusive

How did O=S1(=O)CCSCCN1Cc1ccc(Cl)cc1 do in these assays?
Lassa entry: inactive; MARV entry inh: inactive

Results for COc1cc2c3cc1Oc1c(OC)c(OC)cc4c1[C@@H](Cc1ccc(OC(=O)c5ccc([N+](=O)[O-])cc5)c(c1)Oc1ccc(cc1)C[C@@H]3N(C)CC2)N(C)CC4 ?
Lassa entry: inconclusive; MARV entry inh: 0.631µM

Results for CCCCC[C@@H](O)C1C(=O)OC(C)[C@H](O)/C=C/C=C/C=C/C=C/C=C(\C)C(O)C(O)C(O)C[C@H](O)C[C@H](O)C[C@H](O)C[C@H](O)C[C@@H]1O (some centres undefined) ?
Lassa entry: inactive; MARV entry inh: 16µM!

How did N#CC(C#N)=Cc1ccc(O)c(O)c1 do in these assays?
Lassa entry: inactive; MARV entry inh: inactive

How did CCCCN(CCCC)C(=S)[S-].CCCCN(CCCC)C(=S)[S-].[Zn+2] do in these assays?
Lassa entry: 11µM; MARV entry inh: 6.3µM

Results for CCO[C@H](c1cc(OC)cc([N+](=O)[O-])c1OC)[C@H](C)C=CCC(=O)OC ?
Lassa entry: inactive[8.59 µM]; MARV entry inh: inactive[8.59 µM]

How did C[C@@H]([C@H](O)c1ccccc1)N(C)C do in these assays?
Lassa entry: inactive; MARV entry inh: inactive

Results for CC(=O)N[C@@H](CSC(=O)[C@]1([C@@H](O)C(C)C)NC(=O)[C@H](C)[C@@H]1O)C(=O)O ?
Lassa entry: 3.5µM; MARV entry inh: inconclusive

Results for CCN1C(=NCc2ccc(OC)cc2)NC(c2cccc(F)c2)C(C(=O)OC)=C1C (centres undefined) ?
Lassa entry: inactive[8.59 µM]; MARV entry inh: inactive[8.59 µM]

What do the screens show for `CC(C)=CCCC1(C)C=Cc2c(O)c3c(c(CC=C(C)C)c2O1)OC12C(CC4CC1C(C)(C)OC2(C/C=C(/C)C(=O)O)C4O)C3=O` (centres undefined)?
Lassa entry: 10µM; MARV entry inh: inactive

What do the screens show for `OC[C@H]1O[C@@H](n2cnc3c(NCc4ccco4)ncnc32)[C@H](O)[C@@H]1O`?
Lassa entry: inconclusive; MARV entry inh: 13µM

Results for O=Nc1ccc(O)c2ncccc12 ?
Lassa entry: 2.5µM; MARV entry inh: 4µM

Results for CC1(C)CN(CCc2ccccc2)C(=O)[C@@H]1CC(=O)Nc1ccc(Br)cc1 ?
Lassa entry: inactive; MARV entry inh: inactive

What do the screens show for `O=C(N[C@H]1CN2CCC1CC2)c1ccc(Cl)cc1`?
Lassa entry: inactive; MARV entry inh: inconclusive

Results for CCCC[C@]12Cc3ccccc3[C@H](O1)c1c(cc(-c3ccccc3)oc1=O)O2 ?
Lassa entry: inactive[8.59 µM]; MARV entry inh: inconclusive

Results for CC(C)C[C@H]1COc2c(Cl)cccc2S(=O)(=O)N1Cc1ccc(Cl)cc1 ?
Lassa entry: inconclusive; MARV entry inh: inactive

How did C=CCN1C(=O)CC[C@@]23C1=NC(C(=O)OC)=C(C(=O)OC)[C@@H]2N(C)c1ccccc13 do in these assays?
Lassa entry: inactive[8.59 µM]; MARV entry inh: inactive[8.59 µM]

Results for CC(C)(C)NCC(O)CSc1nc(-c2ccc(C(N)=O)s2)cs1 (centres undefined) ?
Lassa entry: inactive; MARV entry inh: inactive

How did C[C@@H](NS(=O)(=O)c1cccc(Cl)c1F)[C@H](O)c1ccccc1 do in these assays?
Lassa entry: inactive; MARV entry inh: inactive

Results for C=C1CC[C@@]2(O)[C@H]3Cc4ccc(O)c5c4[C@@]2(CCN3CC2CC2)[C@H]1O5 ?
Lassa entry: inactive; MARV entry inh: inactive

Results for CCN1C(=NCCc2ccccn2)NC(c2cccc(C(F)(F)F)c2)C(C(=O)OC)=C1C (centres undefined) ?
Lassa entry: inactive[8.59 µM]; MARV entry inh: inactive[8.59 µM]

Results for N#Cc1ccccc1OC[C@H](O)CNCCNC(=O)Nc1ccccc1 ?
Lassa entry: inactive; MARV entry inh: inactive

What do the screens show for `CN(C)CCOC(c1ccc(Cl)cc1)c1ccccn1` (centres undefined)?
Lassa entry: inactive; MARV entry inh: inconclusive

What do the screens show for `COc1ccc2c3c([nH]c2c1)[C@@H]1C[C@@H]2[C@@H](C[C@H](O)[C@H](OC)[C@H]2C(=O)O)CN1CC3`?
Lassa entry: inactive; MARV entry inh: inactive

What do the screens show for `O[C@@H]1[C@@H]2c3cc4c(cc3CN3CCC(=C[C@@H]1O)[C@H]23)OCO4`?
Lassa entry: inconclusive; MARV entry inh: 2.5µM

What do the screens show for `CC(C)[C@H](CO)Nc1nc(Nc2cccc(Cl)c2)c2ncn(C(C)C)c2n1`?
Lassa entry: 28µM; MARV entry inh: inactive

What do the screens show for `N=C(N)SCCc1ccc(OCc2ccc([N+](=O)[O-])cc2)cc1`?
Lassa entry: inactive; MARV entry inh: 14.1µM

How did COC(=O)[C@H]1[C@H](C)[C@@]2(O)c3ccccc3N(C)[C@@]1(C)[C@H]2O do in these assays?
Lassa entry: inactive[8.59 µM]; MARV entry inh: inactive[8.59 µM]

Results for N[C@H](C(=O)O)[C@H](O)C(=O)O ?
Lassa entry: inconclusive; MARV entry inh: 14µM!

What do the screens show for `COc1ccc2c(c1OC)C(=O)O[C@@H]2[C@H]1c2c(cc3c(c2OC)OCO3)CCN1C`?
Lassa entry: inactive; MARV entry inh: inconclusive

How did C[C@@H](c1ccccc1)N1C(=O)[C@@H]2[C@H]3[C@H](O)[C@H](O)CC(=NOC[C@@H](O)COCc4ccco4)[C@H]3CC[C@H]2C1=O do in these assays?
Lassa entry: inactive[8.59 µM]; MARV entry inh: inactive[8.59 µM]

How did COc1cc(O)c(C(=O)C=Cc2ccccc2)c(O)c1 do in these assays?
Lassa entry: inactive[8.59 µM]; MARV entry inh: inconclusive

What do the screens show for `O=C(OC1Cc2c(O)cc(O)cc2OC1c1cc(O)c(=O)c2c(O)c(O)cc(C3Oc4cc(O)cc(O)c4CC3OC(=O)c3cc(O)c(O)c(O)c3)c2c1)c1cc(O)c(O)c(O)c1` (centres undefined)?
Lassa entry: inactive; MARV entry inh: 1.3µM

How did CC(CCN1CCCCc2nc(C)c(C)cc21)=NO[C@H](C)CN1CCCc2nc(C)c(C)cc21 do in these assays?
Lassa entry: inactive[8.59 µM]; MARV entry inh: inconclusive

Results for CO/C=C(/C(=O)OC)c1ccccc1Oc1cc(Oc2ccccc2C#N)ncn1 ?
Lassa entry: 22µM; MARV entry inh: 28µM
